Several values for one entry are separate records, joined by “and”; a condition that tells them apart may be missing. Identical values can stand only once. Results filed as inconclusive are left out. A call without a number means that no potency is given here. More than one record can exist for a structure, and the calls need not agree. Activity calls are given as the source filed them. Calls come from the whole dose curve; as a rule, active = well fitted cell-killing curve with a large enough effect in the repeat runs; inconclusive = weak or mixed curves, or effect the other way; inactive = flat fitted curve, though single readings scatter.
assay: qHTS assay to identify small molecule agonists of the estrogen receptor beta (ER-beta) signaling pathway - cell viability counter screen (AID 1259380); details: ER-beta-bla HEK293T viability, CellTiter-Glo luminescence, 16 h; series mostly up to 92.4 µM; note: nearly all actives have a fitted effect of over 30% in size
Excerpt: National Center for Advancing Translational Sciences [NCATS]
NIH Chemical Genomics Center [NCGC]
U.S. Environmental Protection Agency [EPA]
National Institutes of Environmental Health Sciences [NIEHS]
National Toxicology Program [NTP]
U.S. Food and Drug Administration [FDA]
Estrogen receptor (ER), a nuclear hormone receptor, plays an important role in development, metabolic homeostasis and reproduction. Two subtypes of ER, ER-alpha and ER-beta, have similar expression patterns with some uniqueness in both types. Endocrine disrupting chemicals (EDCs) and their interactions with steroid hormone receptors like ER causes disruption of normal endocrine function. To identify the compounds that activate ER signaling, an ER beta-UAS-bla GripTite cell line (Life Technologies, Madison, WI, USA) containing a beta-lactamase reporter gene under the control of an UAS response element was used to screen Tox21 10K compound library. The cytotoxicity of the Tox21 compound library against the ER-beta-bla cell line was tested in parallel by measuring the cell viability using CellTiter-Glo assay in the same wells.
Tox21 Assay Protocol Summary:
ER-beta-UAS-bla HEK293T cells were dispensed at 2,000 cells/5 uL of assay medium containing 2% charcoal stripped FBS per well into black wall/clear-bottom 1536-well plates using a Multidrop Combi (ThermoFisher Scientific, Waltham, MA) dispenser. After the assay plates were incubated at a 37C and 5% CO2 for 6 hr, 23 nL of compounds dissolved in DMSO, positive controls or DMSO only was transferred to the assay plate by a Pintool station (Kalypsys, San Diego, CA). The plates were incubated at 37C and 5% CO2 for 16 hr. Then 1 uL of LiveBLAzerTM B/G FRET substrate was added using a BioRAPTR FRD (Flying Reagent Dispenser, Aurora Discovery, San Diego, CA) and then the plates were incubated at room temperature for 2 hours, and fluorescence intensity was measured by an Envision plate reader (PerkinElmer, Shelton, CT). For cell viability readout that measures cytotoxicity, 4 uL/well of CellTiter-Glo reagent was added into the assay plates using a FRD. After 30 min incubation at room temperature, the luminescence intensity in the plates was measured using a ViewLux (PerkinElmer) plate reader.
Potency is the fitted concentration of half-maximal effect.

Row | SMILES | Potency
1 | Cl/C=C\CCl | inactive
2 | CC(C)N1C(=O)N(c2ccccc2)CSC1=NC(C)(C)C | 54.5 µM (active)
3 | N#CNC#N | inactive
4 | CC(O)C#N (stereo not given) | inactive
5 | CC(C)(c1ccc(O)c(-c2ccccc2)c1)c1ccc(O)c(-c2ccccc2)c1 | 27.3 µM (active)
6 | CSCCCN=C=S | inactive
7 | CC(c1ccc(O)cc1)c1ccc(O)cc1 | 40.6 µM (active) and inactive
8 | Clc1ccc(C(c2ccc(Cl)cc2)C(Cl)(Cl)Cl)cc1 | 61.6 µM (active) and 54.5 µM (active)
9 | COC(=O)N(C(=O)N1CO[C@@]2(C(=O)OC)Cc3cc(Cl)ccc3C2=N1)c1ccc(OC(F)(F)F)cc1 | inactive
10 | Clc1ccc(COC(Cn2ccnc2)c2ccc(Cl)cc2Cl)cc1 (stereo not given) | 57 µM (active) and 30.5 µM (active) and 11.9 µM (active)
11 | CC(C)(C)C(O)/C(=C\c1ccc(Cl)cc1Cl)n1cncn1 (stereo not given) | 74 µM (active)
12 | C[C@@H]1CC[C@@]2(OC1)O[C@H]1[C@@H](O)[C@H]3[C@@H]4CC[C@H]5C[C@@H](O[C@@H]6O[C@H](CO)[C@H](O[C@@H]7O[C@H](CO)[C@@H](O)[C@H](O[C@@H]8OC[C@@H](O)[C@H](O)[C@H]8O)[C@H]7O[C@@H]7O[C@H](CO)[C@@H](O)[C@H](O[C@@H]8O[C@H](CO)[C@@H](O)[C@H](O)[C@H]8O)[C@H]7O)[C@H](O)[C@H]6O)[C@H](O)C[C@]5(C)[C@H]4CC[C@]3(C)[C@H]1[C@@H]2C | 9.16 µM (active)
13 | CC(C)OS(C)(=O)=O | inactive
14 | O=S(=O)(c1ccc(Cl)cc1)c1ccc(Cl)cc1 | inactive
15 | [Cl][Sn]([c]1ccccc1)([c]1ccccc1)[c]1ccccc1 | 0.82 µM (active)
16 | CC(=O)/C=C/c1ccc2c(c1)OCO2 | inactive
17 | Nc1ccccc1C(=O)OC/C=C/c1ccccc1 | 21.7 µM (active)
18 | CC(C)OC(=O)C(O)(c1ccc(Cl)cc1)c1ccc(Cl)cc1 | inactive
19 | ClCc1ccccc1CCl | inactive
20 | CCCCCCCCCCBr | inactive

Row | SMILES | Potency
21 | COc1cccc(C(=O)CCN[C@@H](C)[C@H](O)c2ccccc2)c1 | inactive
22 | Nc1c(Oc2ccccc2)cc(O)c2c1C(=O)c1ccccc1C2=O | inactive
23 | [Hg+2].[I-].[I-] | 5.45 µM (active)
24 | Oc1ccc(C(c2ccc(O)cc2)(C(F)(F)F)C(F)(F)F)cc1 | 68.2 µM (active)
25 | Oc1ccc2ccc3cccc4ccc1c2c34 | 12.2 µM (active)
26 | CC(C)Oc1cccc(NC(=O)c2ccccc2C(F)(F)F)c1 | 17.2 µM (active)
27 | Oc1cc(Cl)c(Cl)c(Cl)c1 | 25.9 µM (active)
28 | Oc1ccc(I)cc1 | inactive
29 | CN(C)CCc1c[nH]c2ccc(O)cc12 | inactive
30 | COP(N)(=S)OC | inactive
31 | CC(C)[C@H](C(=O)OC(C#N)c1cccc(Oc2ccccc2)c1)c1ccc(OC(F)F)cc1 (stereo not given in full) | inactive
32 | CC(Cc1ccc(C(C)(C)C)cc1)CN1C[C@@H](C)O[C@@H](C)C1 (stereo not given in full) | inactive
33 | COC(=O)N(C(=O)N1COC2(C(=O)OC)Cc3cc(Cl)ccc3C2=N1)c1ccc(OC(F)(F)F)cc1 (stereo not given) | inactive
34 | COc1ccc(OC)c(CC(C)N)c1 (stereo not given) | inactive
35 | O=[N+]([O-])c1cc([N+](=O)[O-])c2ccccc2c1 | inactive
36 | O=[N+]([O-])c1ccc(Oc2ccc(C(F)(F)F)cc2[N+](=O)[O-])cc1 | inactive
37 | Cn1[nH]nnc1=S | inactive
38 | Fc1ccc(Oc2ccnc3cc(Cl)cc(Cl)c23)cc1 | inactive
39 | COc1cc(N)c(Cl)cc1C(=O)NC1CN2CCC1CC2 (stereo not given) | inactive
40 | O=c1[nH]c2ccccc2n1C1CCN(CCCC(c2ccc(F)cc2)c2ccc(F)cc2)CC1 | 27.3 µM (active) and 21.1 µM (active)

Source: PubChem BioAssay (Tox21)
